± gives the uncertainty stated by the source.
What follows are compounds tested on HEK293T-Rex XBP1-RLuc (assay: XBP1-RLuc splicing reporter activation, triplicate, relative to 500 nM thapsigargin (% of thapsigargin); higher = stronger IRE1/XBP1s reporter activation). Conditions: 6.8 µM; 18 h; screen: confirmation.
Experimental: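 HEK293T-Rex cells stably expressing the ERSE-firefly luciferase (BiP promoter, ATF6-preferring) or XBP1-splicing Renilla luciferase (IRE1/XBP1s) reporter, 1536-well plates, compound at 6.8 µM for 18 hr at 37 °C; luminescence read […] and expressed as % activation = 100*(compound - median DMSO)/(median 500 nM thapsigargin - median DMSO). Primary screen was single-pass; confirmation screen in triplicate (mean ± SD).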

`Oc1ccc(-c2cn3ccccc3n2)cc1O` and `O=c1cc(-c2ccc(O)c(O)c2)oc2ccccc12` are within error of each other in “XBP1-RLuc splicing reporter activation” value: 20.8 ± 2 for the first, 20.6 ± 1.5 for the second.

Compared with `CN1C(=O)/C(=C\c2ccc(O)c(O)c2)SC1=S`, `Cn1cccc1/C=C1/SC(=Nc2ccccc2)NC1=O` is lower in “XBP1-RLuc splicing reporter activation” value: 13.9 ± 1.8 for the first, 5.98 ± 0.28 for the second.

`O=C(NCCCn1ccnc1)c1cc(-c2cccs2)on1` and `CCCCNC(=O)c1cc(-c2cccs2)on1` are within error of each other in “XBP1-RLuc splicing reporter activation” value: 7.54 ± 0.78 for the first, 9.51 ± 1.7 for the second.

Compared with `O=C(c1ccccc1)c1c(O)ccc2c(C(=O)c3ccccc3)c(O)ccc12`, `CN(C)c1ccc(/C=C/C(=O)NC(=O)c2ccccc2OC(=O)c2ccccc2)cc1` is lower in “XBP1-RLuc splicing reporter activation” value: 15.8 ± 2.8 for the first, 0.481 ± 0.46 for the second.

`CCCNC(=O)c1cc(-c2ccc(F)cc2)on1` and `Cc1ccc(O)c(-c2cc(-c3ccc(F)cc3)n[nH]2)c1` are within error of each other in “XBP1-RLuc splicing reporter activation” value: 4.12 ± 0.34 for the first, 3.17 ± 2.6 for the second.

`CC(C)c1ccc(/C=N\NC(=O)c2ccccc2)cc1` and `Cc1ccc(O)c(NC(=O)CSc2ccccc2)c1` are within error of each other in “XBP1-RLuc splicing reporter activation” value: 6.81 ± 0.33 for the first, 10.5 ± 5.2 for the second.

`O=C(/C=C/c1ccco1)Nc1ccc(Br)cc1Cl` and `O=C(/C=C/c1ccccc1)Nc1ccc(Br)cn1` are within error of each other in “XBP1-RLuc splicing reporter activation” value: -0.469 ± 0.9 for the first, 0.069 ± 1.1 for the second.

Going from `Cc1ccc(O)c(NC(=O)CSc2n[nH]c(C)c2[N+](=O)[O-])c1` to `COc1cccc(C(=O)/C=C/Nc2cc(C)ccc2O)c1`, the “XBP1-RLuc splicing reporter activation” value falls from 16.6 ± 2.4 to 10.2 ± 0.47.

Compared with `O=C(N/N=C\c1ccccc1[N+](=O)[O-])c1[nH]nc2c1CCc1ccccc1-2`, `C(=C\c1ccccc1)/C=N/Nc1nc2ccccc2[nH]1` is higher in “XBP1-RLuc splicing reporter activation” value: 3.05 ± 1.7 for the first, 5.21 ± 0.2 for the second.

Going from `CC(Oc1ccc(Cl)cc1Cl)C(=O)NNC(=O)c1ccc(O)c(O)c1` (stereo unspecified) to `Nc1ccc2nc(/C=C/c3ccco3)[nH]c2c1`, the “XBP1-RLuc splicing reporter activation” value rises from 15.4 ± 1.8 to 17.8 ± 0.14.

`COc1ccc(C2C=C3Oc4ccccc4N=C3NN2)cc1` (stereo unspecified) was tested, and the “XBP1-RLuc splicing reporter activation” value was 4.19 ± 0.13.

From the supplement of paper PMC4954754
